Measurements reported in PubChem BioAssay (EPA / NIEHS).
Inconclusive results are not listed. Calls of active or inactive are those of the source. Rule for the calls, unless noted: active = hit-call score of the fitted dose curve at least 0.9, where 1 is the maximum; inactive = score below 0.9.

Legend:
[1] = read-out: NAD(P)H dehydrogenase [quinone] 1 (NQO1), NQO1 (gene 1728); experiment: LTEA_HepaRG_NQO1: Life Technologies and Expression Analysis (LTEA) Assay for NAD(P)H dehydrogenase [quinone] 1 (NQO1) using HepaRG (AID 2283526); settings: mRNA level, 48 h; actives raise or lower the signal
Summary of the method: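 HepaRG, 48 h post-plating → serum-free induction medium → test chemical 48 h (duplicate, 100 uM top, half-log x8, 0.5% DMSO) → RNA isolation → qRT-PCR, ACTB/GAPDH/POLR2A normalization; bidirectional curve fit vs DMSO baseline.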

[2] = read-out: Nuclear factor erythroid 2-related factor 2 (Homo sapiens) (UniProt Q16236); experiment: LTEA_HepaRG_NFE2L2: Life Technologies and Expression Analysis (LTEA) Assay for Nuclear factor erythroid 2-related factor 2 (NFE2L2) Transcription Factor using HepaRG (AID 2283527); settings: mRNA level, 48 h; actives raise or lower the signal
Summary of the method: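 Transcript level of NFE2L2 is the read-out, measured by microfluidic TaqMan qRT-PCR and normalized to three housekeeping genes. Human HepaRG cultures received test chemical for 48 h at up to 100 uM in half-log steps. Gain or loss of signal is fitted relative to 0.5% DMSO.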

[3] = read-out: succinate dehydrogenase complex iron sulfur subunit B (SDHB), SDHB (gene 6390); experiment: LTEA_HepaRG_SDHB: Life Technologies and Expression Analysis (LTEA) Assay for succinate dehydrogenase complex iron sulfur subunit B (SDHB) using HepaRG (AID 2283528); settings: mRNA level, 48 h; actives raise or lower the signal
Summary of the method: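 Readout is SDHB transcript level by qRT-PCR, normalised to three housekeeping genes and fitted bidirectionally against 0.5% DMSO vehicle. Human HepaRG cells were treated for 48 h at up to 100 uM.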

[4] = read-out: Signal transducer and activator of transcription 3 (Homo sapiens) (UniProt P40763); experiment: LTEA_HepaRG_STAT3: Life Technologies and Expression Analysis (LTEA) Assay for Signal transducer and activator of transcription (STAT3) using HepaRG (AID 2283529); settings: mRNA level, 48 h; actives raise or lower the signal
Summary of the method: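 Read-out is STAT3 mRNA level by qRT-PCR, normalized to three housekeeping genes, in human HepaRG liver cells treated for 48 h. Concentrations ran from 100 uM downward in half-log steps; curves were fitted for gain or loss relative to 0.5% DMSO.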

[5] = read-out: solute carrier (SLCO1B1), SLCO1B1 (gene 10599); experiment: LTEA_HepaRG_SLCO1B1: Life Technologies and Expression Analysis (LTEA) Assay for solute carrier (SLCO1B1) using HepaRG (AID 2283530); settings: mRNA level, 48 h; actives raise or lower the signal
Summary of the method: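 Differentiated human HepaRG cells were exposed for 48 h in serum-free induction medium to eight half-log concentrations, top 100 uM, in 0.5% DMSO. SLCO1B1 mRNA was measured by qRT-PCR, normalized to ACTB, GAPDH and POLR2A, and fitted bidirectionally against DMSO.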

[6] = read-out: sulfotransferase 2A1 (SULT2A1), SULT2A1 (gene 6822); experiment: LTEA_HepaRG_SULT2A1: Life Technologies and Expression Analysis (LTEA) Assay for sulfotransferase 2A1 (SULT2A1) using HepaRG (AID 2283531); settings: mRNA level, 48 h; actives raise or lower the signal
Summary of the method: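 HepaRG human liver cells, 48 h exposure in serum-free induction medium to 8 half-log concentrations topping at 100 µM (0.5% DMSO), duplicate wells. SULT2A1 mRNA measured by TaqMan qRT-PCR, normalized to ACTB/GAPDH/POLR2A; bidirectional fit against DMSO.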

[7] = read-out: Transforming Growth Factor (TGFA), TGFA (gene 7039); experiment: LTEA_HepaRG_TGFA: Life Technologies and Expression Analysis (LTEA) Assay for Transforming Growth Factor (TGFA) using HepaRG (AID 2283532); settings: mRNA level, 48 h; actives raise or lower the signal
Summary of the method: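 HepaRG (human liver line), 48 h exposure, 8 conc. half-log down from 100 uM, 0.5% DMSO vehicle, duplicates; serum-free induction medium. TGFA mRNA by TaqMan qRT-PCR, ACTB/GAPDH/POLR2A normalization; gain/loss fit vs DMSO.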

[8] = read-out: Transforming Growth Factor (TGFB1), TGFB1 (gene 7040); experiment: LTEA_HepaRG_TGFB1: Life Technologies and Expression Analysis (LTEA) Assay for Transforming Growth Factor (TGFB1) Transporter using HepaRG (AID 2283533); settings: mRNA level, 48 h; actives raise or lower the signal
Summary of the method: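 Differentiated HepaRG cells exposed 48 hr in serum-free induction medium to eight half-log concentrations up to 100 uM (0.5% DMSO), duplicate; TGFB1 mRNA by TaqMan qRT-PCR normalised to ACTB, GAPDH, POLR2A; bidirectional fit against DMSO.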

[9] = read-out: TIMP1, TIMP1 (gene 7076); experiment: LTEA_HepaRG_TIMP1: Life Technologies and Expression Analysis (LTEA) Assay for TIMP1 using HepaRG (AID 2283534); settings: mRNA level, 48 h; actives raise or lower the signal
Summary of the method: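 Differentiated HepaRG cells exposed 48 h in serum-free induction medium, duplicates, eight half-log concentrations from 100 uM in 0.5% DMSO. TIMP1 mRNA by qRT-PCR normalized to ACTB, GAPDH, POLR2A; bidirectional fitting against DMSO.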

[10] = read-out: Tumor necrosis factor receptor 1 (TNFRSF1A), TNFRSF1A (gene 7132); experiment: LTEA_HepaRG_TNFRSF1A: Life Technologies and Expression Analysis (LTEA) Assay for Tumor necrosis factor receptor 1 (TNFRSF1A) using HepaRG (AID 2283535); settings: mRNA level, 48 h; actives raise or lower the signal
Summary of the method: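 Differentiated HepaRG cells in serum-free induction medium, exposed 48 h in duplicate to 8 half-log concentrations up to 100 uM in 0.5% DMSO. TNFRSF1A mRNA by Fluidigm TaqMan qRT-PCR, normalized to ACTB, GAPDH, POLR2A; bidirectional fit.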

[11] = read-out: Thyroid Hormone Responsive (THRSP), THRSP (gene 7069); experiment: LTEA_HepaRG_THRSP: Life Technologies and Expression Analysis (LTEA) Assay for Thyroid Hormone Responsive (THRSP) using HepaRG (AID 2283536); settings: mRNA level, 48 h; actives raise or lower the signal
Summary of the method: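 mRNA induction or loss relative to 0.5% DMSO vehicle was fitted bidirectionally across an eight-point curve whose highest exposure was 100 uM. Human HepaRG liver cells received chemicals in duplicate over 48 h before RNA extraction.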

[12] = read-out: Cellular tumor antigen p53 (Homo sapiens) (UniProt P04637); experiment: LTEA_HepaRG_TP53: Life Technologies and Expression Analysis (LTEA) Assay for Tumor Protein P53 (TP53) using HepaRG (AID 2283537); settings: mRNA level, 48 h; actives raise or lower the signal
Summary of the method: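 Read-out is TP53 transcript level by microfluidic qRT-PCR, normalised to three housekeeping genes and fitted bidirectionally against DMSO. Human HepaRG cells received compounds for 48 h, highest concentration 100 uM.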

[13] = read-out: UDP glucuronosyltransferase (UGT1A1), UGT1A1 (gene 54658); experiment: LTEA_HepaRG_UGT1A1: Life Technologies and Expression Analysis (LTEA) Assay for UDP glucuronosyltransferase (UGT1A1) using HepaRG (AID 2283538); settings: mRNA level, 48 h; actives raise or lower the signal
Summary of the method: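 Readout is UGT1A1 transcript level by qRT-PCR, normalized to three housekeeping genes, after 48 h chemical treatment of HepaRG cells. Concentrations ran from 100 uM down in half-log steps with 0.5% DMSO, and gain or loss relative to DMSO was fitted.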

[14] = read-out: UDP glucuronosyltransferase (UGT1A6), UGT1A6 (gene 54578); experiment: LTEA_HepaRG_UGT1A6: Life Technologies and Expression Analysis (LTEA) Assay for UDP glucuronosyltransferase (UGT1A6) using HepaRG (AID 2283539); settings: mRNA level, 48 h; actives raise or lower the signal
Summary of the method: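 Differentiated HepaRG cells, ~100,000/well, were exposed for 48 h in serum-free induction medium with 0.5% DMSO to 8-point half-log series topping at 100 uM, in duplicate. mRNA measured by Fluidigm TaqMan qRT-PCR, normalized to ACTB, GAPDH and POLR2A.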

[15] = read-out: X-box binding protein 1 (XBP1), XBP1 (gene 7494); experiment: LTEA_HepaRG_XBP1: Life Technologies and Expression Analysis (LTEA) Assay for X-box binding protein 1 (XBP1) using HepaRG (AID 2283540); settings: mRNA level, 48 h; actives raise or lower the signal
Summary of the method: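 Differentiated human HepaRG cells in serum-free induction medium exposed 48 h in duplicate to eight half-log concentrations up to 100 uM in 0.5% DMSO. XBP1 mRNA measured by Fluidigm TaqMan qRT-PCR, normalized to ACTB, GAPDH, POLR2A; bidirectional fitting against DMSO.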

[16] = LTEA_HepaRG_LDH_cytotoxicity: Cytotoxicity Assessment in the Life Technologies and Expression Analysis (LTEA) Assay (AID 2283563; active = hit-call score of the fitted dose curve at least 0.9, where 1 is the maximum;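 for AC50: LDH activity released into spent culture medium as a marker of cell death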)
Summary of the method: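 Differentiated HepaRG cells in serum-free induction medium, exposed 48 h in duplicate to 8 half-log concentrations up to 100 uM in 0.5% DMSO. Cytotoxicity from LDH measured in spent medium, fit relative to DMSO.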

[17] = TOX21_p53_BLA_p2_viability: Viability Assessment in the Tox21 HCT-116 p53 Agonism Beta-lactamase Assay, Phase 2 (AID 2283591; active = hit-call score of the fitted dose curve at least 0.9, where 1 is the maximum;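 note: compound exposure lasted 16 h at 37 °C; actives lower the ATP signal meaning cytotoxicity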)
Summary of the method: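 Cytotoxicity readout: CellTiter-Glo ATP luminescence, 30 min at room temperature, after the beta-lactamase read. Cells were HCT116 exposed 16 h at 37C to compounds pin-transferred at 217-fold dilution from DMSO stocks.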

[18] = TOX21_p53_BLA_p3_viability: Viability Assessment in the Tox21 HCT-116 p53 Agonism Beta-lactamase Assay, Phase 3 (AID 2283593; active = hit-call score of the fitted dose curve at least 0.9, where 1 is the maximum;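 note: cells exposed to compound for 16 h before reading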)
Summary of the method: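 Cellular ATP was quantified by CellTiter-Glo luminescence, read after 30 min at room temperature. Beforehand, HCT116 cells (4000/well) received compound 5 h post-seeding, 217-fold diluted from DMSO, then incubated 16 h at 37C.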

[19] = ATG_XTT_Cytotoxicity: Cytotoxicity Assessment in the Attagene TRANS-FACTORIAL HepG2 Assay (AID 2283584; active = hit-call score of the fitted dose curve at least 0.9, where 1 is the maximum)
Summary of the method: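 HepG2 cells transiently transfected with GAL4-UAS multiple reporter units, dosed 24 h; cytotoxicity read by XTT as loss of signal versus DMSO baseline.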

[20] = biological target: Cellular tumor antigen p53 (Homo sapiens) (UniProt P04637); experiment: TOX21_p53_BLA_p2_ratio: Tox21 HCT-116 p53 Agonism Beta-lactamase Assay, Ratio, Phase 2 (AID 2283592; active = hit-call score of the fitted dose curve at least 0.9, where 1 is the maximum)
Sequence of Cellular tumor antigen p53 (Homo sapiens) (P04637 whole entry, looked up): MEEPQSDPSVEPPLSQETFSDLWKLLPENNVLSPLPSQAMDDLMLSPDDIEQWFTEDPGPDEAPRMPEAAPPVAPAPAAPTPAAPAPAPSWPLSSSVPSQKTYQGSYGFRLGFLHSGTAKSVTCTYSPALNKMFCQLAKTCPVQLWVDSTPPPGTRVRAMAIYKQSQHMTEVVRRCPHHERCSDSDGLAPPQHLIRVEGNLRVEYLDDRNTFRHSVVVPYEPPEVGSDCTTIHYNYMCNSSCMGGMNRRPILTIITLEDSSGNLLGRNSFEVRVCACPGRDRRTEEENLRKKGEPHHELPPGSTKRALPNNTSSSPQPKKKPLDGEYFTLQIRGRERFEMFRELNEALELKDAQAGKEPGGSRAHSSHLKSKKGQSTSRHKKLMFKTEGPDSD
Summary of the method: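 HCT-116 cells with p53-responsive beta-lactamase reporter, 4000 cells/well, preincubated 5 h, then compound in DMSO (217-fold dilution) for 16 h at 37C. CCF4-AM substrate 2 h at room temperature; 460/530 nm emission ratio fitted upward versus DMSO.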

Measured: AC50

Sequence of Nuclear factor erythroid 2-related factor 2 (Homo sapiens) (Q16236 whole entry, looked up): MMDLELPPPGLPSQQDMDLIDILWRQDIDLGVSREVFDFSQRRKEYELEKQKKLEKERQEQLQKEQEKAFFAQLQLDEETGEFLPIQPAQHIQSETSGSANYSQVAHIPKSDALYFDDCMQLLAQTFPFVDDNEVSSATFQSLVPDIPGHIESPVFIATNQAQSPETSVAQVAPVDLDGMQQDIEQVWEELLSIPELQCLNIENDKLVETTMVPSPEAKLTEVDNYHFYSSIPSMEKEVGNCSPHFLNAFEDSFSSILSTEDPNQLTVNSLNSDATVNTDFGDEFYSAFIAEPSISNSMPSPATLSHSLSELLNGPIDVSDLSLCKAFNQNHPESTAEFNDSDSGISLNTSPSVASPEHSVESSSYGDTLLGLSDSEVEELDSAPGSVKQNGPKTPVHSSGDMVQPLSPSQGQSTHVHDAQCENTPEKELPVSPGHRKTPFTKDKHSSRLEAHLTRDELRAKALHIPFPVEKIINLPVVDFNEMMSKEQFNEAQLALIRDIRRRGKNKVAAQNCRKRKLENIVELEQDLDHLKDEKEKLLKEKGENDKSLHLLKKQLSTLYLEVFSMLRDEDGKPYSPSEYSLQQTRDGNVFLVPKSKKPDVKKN
Sequence of Signal transducer and activator of transcription 3 (Homo sapiens) (P40763 whole entry, looked up): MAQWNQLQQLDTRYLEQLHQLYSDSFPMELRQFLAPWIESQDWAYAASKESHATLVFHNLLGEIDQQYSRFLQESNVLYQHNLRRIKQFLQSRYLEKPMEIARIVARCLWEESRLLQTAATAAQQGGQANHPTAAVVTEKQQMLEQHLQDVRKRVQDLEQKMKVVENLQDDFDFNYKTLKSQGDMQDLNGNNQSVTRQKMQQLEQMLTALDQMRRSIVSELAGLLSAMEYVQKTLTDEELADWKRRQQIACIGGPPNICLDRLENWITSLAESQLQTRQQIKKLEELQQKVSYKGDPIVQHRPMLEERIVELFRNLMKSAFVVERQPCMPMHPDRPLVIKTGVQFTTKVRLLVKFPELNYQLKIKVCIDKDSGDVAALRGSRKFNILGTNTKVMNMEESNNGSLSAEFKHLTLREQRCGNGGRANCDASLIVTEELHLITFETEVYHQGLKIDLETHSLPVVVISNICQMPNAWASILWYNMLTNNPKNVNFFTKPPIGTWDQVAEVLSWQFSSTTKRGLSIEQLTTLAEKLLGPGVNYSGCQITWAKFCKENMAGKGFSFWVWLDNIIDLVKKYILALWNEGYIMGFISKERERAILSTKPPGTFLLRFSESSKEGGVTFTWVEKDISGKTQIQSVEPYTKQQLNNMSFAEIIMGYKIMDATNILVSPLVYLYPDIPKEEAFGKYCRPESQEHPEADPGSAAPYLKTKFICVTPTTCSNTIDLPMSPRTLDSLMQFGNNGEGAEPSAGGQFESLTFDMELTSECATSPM

Brc1ccc(Oc2ccccc2)cc1
not listed: [19] | [20]
inactive: all other assays above

C[N+](C)(C)CC1CO1 (stereo not given)
not listed: [18] | [20]
inactive: all other assays above

Nc1ccc(Cl)cc1N
active: [1] 78 µM | [2] 12.2 µM | [3] 21.6 µM | [5] 20.9 µM | [6] 35.4 µM | [7] 16.1 µM | [8] 12.9 µM | [10] 50 µM | [11] 19.3 µM | [12] 12.4 µM | [13] 37.8 µM | [14] 54.9 µM | [15] 21 µM | [16] 35.2 µM
inactive: [4] | [9] | [19] | [17]

COc1cc(C=O)cc2c1[C@H](COC(N)=O)[C@]1(OC(C)=O)ON2C[C@H]2[C@@H]1N2C(C)=O
active: [2] 93.1 µM | [3] 93.4 µM | [5] 0.733 µM | [7] 1.46 µM | [8] 3.38 µM | [9] 2.63 µM | [13] 24.6 µM | [16] 1.54 µM | [20] 249 nM
not listed: [18]
inactive: all other assays above

COC(=O)Nc1nc2ccccc2[nH]1
active: [13] 31.4 µM
not listed: [17] | [18] | [20]
inactive: all other assays above

CCC(C)c1ccc(O)cc1 (stereo not given)
active: [4] 0.361 µM
not listed: [18]
inactive: all other assays above

CNC(=O)Oc1cccc2c1OC(C)(C)C2
active: [13] 3.38 µM
not listed: [18] | [19] | [20]
inactive: all other assays above

Nc1ccc(Oc2ccc(N)cc2)cc1
active: [13] 78.9 µM
not listed: [18] | [20]
inactive: all other assays above

CO[C@@H]1[C@H](OC(=O)NC(=O)CCl)CC[C@]2(CO2)[C@H]1[C@@]1(C)O[C@@H]1CC=C(C)C
not listed: [17] | [20]
inactive: all other assays above

O=P(OCCCl)(OCCCl)OCCCl
not listed: [20]
inactive: all other assays above

C1=Cc2cccc3cccc1c23
inactive: all assays above

O=C1CCCO1
active: [1] 50 µM | [10] 77 µM | [12] 50 µM | [14] 50 µM
not listed: [17] | [20]
inactive: all other assays above

CC(C)(O)c1cnn2c(-c3ccc(F)c(-c4c(F)cccc4C#N)c3)cnc2n1
active: [2] 6.33 µM | [7] 12.6 µM | [13] 0.268 µM
not listed: [18] | [19]
inactive: all other assays above

Cc1cccc(N)c1N
active: [4] 9.92 µM | [5] 50 µM | [11] 32.3 µM | [13] 17.2 µM | [15] 50 µM
not listed: [10] | [19]
inactive: all other assays above
